JMJD2A Tudor: inhibitors of human JMJD2A Tudor domain; AID 504339; AlphaScreen JMJD2A-Tudor / H3K4me3 peptide binding; O75164; Potency, µM (top dose mostly 114 µM), inactives show at the highest dose activity change, negative = inhibition, actives largely listed as inhibitors; 390,000 tested, 4.4% active; further: on the % scale 0 is the no-effect control and ±100 the full control effect; nearly all actives have a fitted effect of over 50% in size
G9a block: blocks human histone lysine methyltransferase G9a; 350,000 tested, 8.8% active; AID 504332; Q96KQ7; G9a H3K9 monomethylation, AlphaScreen, 2 h; Potency, µM (doses to about 102 µM), for inactives: top-dose activity, negative = inhibition, hits mostly inhibitors; further: on the % scale 0 is the no-effect control and ±100 the full control effect; nearly all actives have a fitted effect of over 75% in size
Target sequence (Q96KQ7 913-1193 limits assumed): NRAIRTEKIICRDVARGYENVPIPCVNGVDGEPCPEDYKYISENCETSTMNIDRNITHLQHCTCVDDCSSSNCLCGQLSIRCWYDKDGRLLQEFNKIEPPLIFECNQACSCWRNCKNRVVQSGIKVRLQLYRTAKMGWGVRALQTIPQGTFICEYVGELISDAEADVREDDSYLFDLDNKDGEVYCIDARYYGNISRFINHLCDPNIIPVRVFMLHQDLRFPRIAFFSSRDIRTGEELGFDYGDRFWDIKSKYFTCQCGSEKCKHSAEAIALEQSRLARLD
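Step 1: enzyme (final 20 nM) with compound, 15 min RT. Step 2: substrate peptide 500 nM and SAM 20 uM, 2 h RT. Step 3: anti-H3K9me1 antibody and AlphaScreen beads, 10 min, then plate read.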
GLS inh: glutaminase GLS (human) inhibition; 410,000 tested, 0.21% active; AID 624170; Potency, µM (series often up to 45.5 µM), for the others: top-dose activity change, negative = inhibition, actives largely listed as inhibitors; O94925; GLS enzymatic activity, qHTS titration; further: on the % scale 0 is the no-effect control and ±100 the full control effect
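hKGA in 45 mM KH2PO4 pH 8.2, 0.02% Tween-20 with pin-transferred compounds; 1 mM L-glutamine (stock) plus glutamate oxidase/HRP/Amplex Red coupling added. Fluorescence read initially and after 30 min at RT.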
HP1b binding inh: blocks HP1-beta chromodomain binding to methylated histone tails. Potency, µM (series often up to 114 µM), inactives show at the top dose activity change, negative = inhibition, hits mostly inhibitors. AlphaScreen HP1-beta / biotin-H3K9me3 peptide binding. 390,000 tested, 0.56% active; further: nearly all actives have a fitted effect of over 70% in size
Target sequence (P83916 whole entry, looked up): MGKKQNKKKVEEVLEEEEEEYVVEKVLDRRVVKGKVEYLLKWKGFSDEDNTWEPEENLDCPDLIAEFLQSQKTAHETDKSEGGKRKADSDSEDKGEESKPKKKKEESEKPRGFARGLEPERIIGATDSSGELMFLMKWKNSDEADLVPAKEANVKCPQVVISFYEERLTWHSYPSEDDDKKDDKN
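AlphaScreen: HP1-beta (50 nM) preformed 30 min with biotin-H3(1-18)K9me3 peptide (50 nM) in PBS pH 7.4, 0.01% Tween-20. Compound added for 30 min at RT, then streptavidin donor/nickel chelate acceptor beads (10 ug/mL) for 30 min.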
BAZ2B inh: inhibitors of human BAZ2B bromodomain | AlphaScreen BAZ2B-H3K14Ac peptide displacement | Potency, µM (highest dose often 114 µM), for the others: top-dose activity change, negative = inhibition, usual class: inhibitors | 360,000 tested, 4.4% active; further: on the % scale 0 is the no-effect control and ±100 the full control effect; nearly all actives have a fitted effect of over 60% in size
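Complex of BAZ2B and biotin-H3K14Ac (50 nM apiece) forms over 30 min at RT, then faces library compounds up to 110 uM for another 30 min; AlphaScreen beads added, 20 min dark incubation, luminescence read.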
The depositor's hits bear a star; [ ] = remark or other dose. This is a sample that favours compounds with a hit; in the whole collection about 10% have one here. The call rests on the fitted dose curve; in most records, active means well fitted curve in the direction sought with a large enough effect; inconclusive means small, poorly fitted or top-dose-only effect, or another doubt; inactive means no such curve, though single readings can be large; an effect the other way counts as inactive or inconclusive. Potency means the concentration at half of the fitted maximal effect.

`Cc1ccccc1/C=N/N1CCN(c2ccccc2)CC1` gave JMJD2A Tudor inconclusive, G9a block 28µM*, GLS inh 16%, HP1b binding inh inconclusive and BAZ2B inh 20µM*.
`COc1ccc(NC(=O)C2CCCN(c3ncnc4c3nc3n4CCCCC3)C2)c(OC)c1` (stereo not given) gave JMJD2A Tudor -6%, G9a block 5%[59 µM], GLS inh 0%, HP1b binding inh 18% and BAZ2B inh -1%.
`COc1ccc(/C=N/NC(=O)c2cccnc2)cc1CN1CCCc2ccccc21` gave JMJD2A Tudor 35µM*, G9a block inconclusive, GLS inh inconclusive, HP1b binding inh 45µM* and BAZ2B inh 40µM*.
`O=C(NCCc1cscn1)C1CCC(=O)N(Cc2ccc(Cl)cc2)C1` (stereo not given) gave JMJD2A Tudor -16%, G9a block 71µM*, GLS inh 3%, HP1b binding inh 14% and BAZ2B inh -19%.
Cn1c(=O)c2[nH]c(SCCN3CCOCC3)nc2n(C)c1=S was read as JMJD2A Tudor 16µM*, GLS inh 6% and HP1b binding inh 5%[57 µM].
Screening COc1ccc(CNC(=O)CCc2c(C)nn(-c3ccc(N4CCOCC4)nn3)c2C)c(OC)c1 returned JMJD2A Tudor -11%, G9a block 0%[59 µM], GLS inh 2%, HP1b binding inh -4% and BAZ2B inh -15%.
For CCO/C=C1/C(=O)N(c2ccc(OC)cc2)C(=O)c2ccccc21 the results were JMJD2A Tudor -23%, G9a block 25µM*, GLS inh 24%, HP1b binding inh 27% and BAZ2B inh -15%.
N#CC1=C(S)N(c2ccc(F)cc2)C(c2ccco2)NC1=O (stereo not given) was read as JMJD2A Tudor -20%, G9a block 8.9µM*, GLS inh -6%, HP1b binding inh -7% and BAZ2B inh -27%.
`O=C(Oc1ccccc1C(=O)N1CCOCC1)c1ccc(Br)cc1` gave JMJD2A Tudor -10%, G9a block -17%[59 µM], GLS inh 14%, HP1b binding inh 20% and BAZ2B inh 8%.
For CN(Cc1cn(C)nc1-c1cccc(Cl)c1)Cc1nccn1C the results were JMJD2A Tudor -17%, G9a block -118%[59 µM], GLS inh 3%, HP1b binding inh 16% and BAZ2B inh inconclusive.
`O=C(/C=C/c1ccccc1[N+](=O)[O-])N1CCCCC1` gave JMJD2A Tudor -23%, G9a block -42%, GLS inh -4% and HP1b binding inh 17%.
`C[C@@H]1CN([C@H](C)CO)C(=O)CCCn2nncc2CO[C@H]1CN(C)S(=O)(=O)c1ccccc1F` gave GLS inh 4%.
`COc1ccc(C(=O)/C=C/c2ccc(N3CCCCC3)c([N+](=O)[O-])c2)cc1` gave JMJD2A Tudor 11µM*, G9a block 10µM*, GLS inh -2%, HP1b binding inh 25µM* and BAZ2B inh 4µM*.
For Cc1cc(NC(=O)COC(=O)[C@@H]2CCCN2C(=O)c2cccs2)no1 the results were JMJD2A Tudor -1%, GLS inh -1% and HP1b binding inh 37%.
Cc1ccc(-n2nc(C)c3c2OC(N)=C(C#N)C3c2ccc(C)o2)cc1 (stereo not given) was read as JMJD2A Tudor 11µM*, G9a block 8.9µM*, GLS inh 1%, HP1b binding inh -26% and BAZ2B inh 10µM*.
For COC(=O)c1ccc(CNC(=O)COC(=O)c2cc(Cl)nc(Cl)c2)cc1 the results were JMJD2A Tudor -8%, G9a block 50µM*, GLS inh 1%, HP1b binding inh 24% and BAZ2B inh -4%.
Screening COc1ccc(CCNc2nc(-c3ccncc3)cs2)cc1OC returned JMJD2A Tudor -7%[11.4 µM], GLS inh -2%, HP1b binding inh 11% and BAZ2B inh -13%.
Screening CCOc1ccccc1C(=O)NCc1ccc2c(c1)CCN2C(C)=O returned JMJD2A Tudor -13%, G9a block -3%[59 µM], GLS inh -8%, HP1b binding inh 30% and BAZ2B inh -1%.
Screening c1ccc(-c2ccccc2OCCCCn2ccnc2)cc1 returned JMJD2A Tudor 20µM*, GLS inh 8%, HP1b binding inh 40µM* and BAZ2B inh 50µM*.
`COc1ccc(C(CC(=O)O)NC(=O)COc2ccccc2)cc1OC` (stereo not given) gave JMJD2A Tudor -7%, G9a block 79µM*, GLS inh 9%, HP1b binding inh 13% and BAZ2B inh 0%.
For O=[N+]([O-])c1ccc(C(=S)N2CCCC2)cc1 the results were JMJD2A Tudor -8%, G9a block -113%[59 µM], GLS inh 1%, HP1b binding inh 16% and BAZ2B inh inconclusive.
For Cc1ccc(OCC(O)CN2CC3(C)CC2CC(C)(C)C3)cc1 (stereo not given) the results were JMJD2A Tudor 1.1µM*, G9a block 20µM*, GLS inh 15%, HP1b binding inh inconclusive and BAZ2B inh inconclusive.
For CC(C)c1ccc(/C=N/N2CCCCC2)cc1 the results were JMJD2A Tudor inconclusive, G9a block 10µM*, GLS inh 2%, HP1b binding inh 22µM* and BAZ2B inh 32µM*.
`Nc1ccn([C@@H]2O[C@H](C(=O)N[C@H](CO)Cc3ccccc3)[C@@H](O)[C@H]2O)c(=O)n1` gave GLS inh 9%.
`O=C(O)C1OCC2(CO1)COC(C(=O)O)OC2` (stereo not given) gave JMJD2A Tudor inconclusive, GLS inh -5% and HP1b binding inh 10%.
Screening COc1ccccc1Cc1c(-c2ccc(C#N)cc2)nc2ccc(C)cn12 returned GLS inh 3%.
Cc1[nH]n(-c2ccccc2)c(=O)c1/C=N/NC(=O)c1ccc(O)cc1O was read as JMJD2A Tudor 22µM*, G9a block inconclusive, GLS inh 7%, HP1b binding inh 57% and BAZ2B inh 25µM*.
`CC(C)(C)OC(=O)N1CCC[C@H]1c1nnc(SCc2ccccc2)o1` gave JMJD2A Tudor 7%, G9a block inconclusive, GLS inh 0%, HP1b binding inh -5% and BAZ2B inh -8%.
Screening CCC1N=C(SC)NC(C)=C1C(=O)c1ccccc1 (stereo not given) returned JMJD2A Tudor -15%, G9a block 4µM*, GLS inh 2%, HP1b binding inh -17% and BAZ2B inh -23%.
